Compound activity (PubChem BioAssay)
NPC1 prom act – qHTS Assay for NPC1 Promoter Activators; Huh7 NPC1 promoter luciferase reporter, 24 h; Potency, µM (highest dose often 9.22 µM), actives largely listed as activators; 320,000 tested, 2.4% active; further: nearly all actives have a fitted effect of over 60% in size
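Stably transfected Huh7 (NPC1 promoter→luciferase), 1500 cells/well in Opti-MEM + 10% FBS, 2 h settle, then compound 24 h at 37 °C. Luminescence after 10 min with Amplite reagent.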
Rab9 prom act – qHTS Assay for Rab9 Promoter Activators; Huh7 Rab9 promoter-luciferase reporter, luminescence, 24 h; Potency, µM (titrated, usually from 9.22 µM), hits mostly activators; 320,000 tested, 2.8% active; AID 485297, 2010; further: nearly all actives have a fitted effect of over 60% in size
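Rab9 promoter-driven luciferase in stably transfected Huh7 cells; 1500 cells/well rested 2 h, exposed to compound in DMSO for 24 h at 37 °C, 5% CO2. Luminescence read 10 min after adding luciferase reagent at ambient temperature.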
SMN2 splice enh – qHTS Assay for Enhancers of SMN2 Splice Variant Expression. HEK293 SMN2-luciferase splicing reporter, luminescence, 30-36 h. Potency, µM (series often up to 46.1 µM), most hits filed as activators. 210,000 tested, 2.8% active. AID 1458, 2008; further: nearly all actives have a fitted effect of over 55% in size
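HEK293 cells carry an SMN2 minigene-luciferase reporter in which exon 7 inclusion puts luciferase in frame. Cells were seeded at 2000 cells/well, attached for 10-12 hours, then exposed to compounds for 30-36 hours at 37C before ONE-Glo luminescence.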
FLuc modulator – qHTS profiling assay for firefly luciferase inhibitor/activator using purifed enzyme and Km concentrations of substrates (counterscreen for miR-21 project). purified FLuc, Km substrates, luminescence inhibition. Potency, µM (doses to about 57.5 µM), hits mostly inhibitors. 360,000 tested, 6.9% active. AID 588342, 2011; further: nearly all actives have a fitted effect of over 55% in size
Target sequence (P08659 whole entry, looked up): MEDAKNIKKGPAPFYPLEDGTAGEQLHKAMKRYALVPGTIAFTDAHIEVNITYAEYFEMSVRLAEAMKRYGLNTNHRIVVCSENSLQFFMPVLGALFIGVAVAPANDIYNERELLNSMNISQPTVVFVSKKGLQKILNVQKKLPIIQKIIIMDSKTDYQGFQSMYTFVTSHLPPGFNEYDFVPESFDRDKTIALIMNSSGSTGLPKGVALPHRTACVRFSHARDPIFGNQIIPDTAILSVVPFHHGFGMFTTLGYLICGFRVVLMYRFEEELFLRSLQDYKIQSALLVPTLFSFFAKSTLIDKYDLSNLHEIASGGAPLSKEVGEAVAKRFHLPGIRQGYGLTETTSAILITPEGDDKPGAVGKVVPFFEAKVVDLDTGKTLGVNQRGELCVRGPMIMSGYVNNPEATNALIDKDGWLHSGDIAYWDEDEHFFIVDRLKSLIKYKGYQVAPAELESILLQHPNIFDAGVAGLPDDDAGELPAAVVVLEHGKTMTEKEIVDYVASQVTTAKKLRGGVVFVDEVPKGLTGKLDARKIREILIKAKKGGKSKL
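Biochemical qHTS of compounds, final roughly 60 µM downward over six points, against 10 nM purified firefly luciferase using Km concentrations of substrates (10 uM D-luciferin, 10 uM ATP) in Tris acetate pH 7.5 buffer; luminescence output.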
ELG1 genotox – qHTS screen for small molecules that induce genotoxicity in human embryonic kidney (HEK293T) cells expressing luciferase-tagged ELG1 | HEK293T ELG1-luciferase reporter, luminescence, 16 h | Potency, µM (top dose mostly 46 µM), actives largely listed as activators | AID 504466, 2011 | 330,000 tested, 1.3% active; further: nearly all actives have a fitted effect of over 60% in size
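HEK293T cells expressing luciferase-tagged ELG1 were treated with compound or DMSO for 16 hr at 37°C. Luciferase activity was then read after 30 min with ONE-Glo at room temperature; rising signal flags genetic stress.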
Of the large screens only hits and unclear results are named; the others gave an inactive call. This is a sample that favours compounds with a hit; in the whole collection about 7.4% have one here. The call rests on the fitted dose curve; in most records, active means well fitted curve in the direction sought with a large enough effect; inconclusive means small, poorly fitted or top-dose-only effect, or another doubt; inactive means no such curve, though single readings can be large; an effect the other way counts as inactive or inconclusive.

CCC(=O)c1ccc(/C=C/c2nc3ccccc3n2C)o1	NPC1 prom act 0.501µM, Rab9 prom act 0.316µM, SMN2 splice enh 3.16µM, FLuc modulator 3.38µM
COc1cc(OC)cc(-c2nc(-c3ccccc3OC)no2)c1	none
O=C(Nc1ccccc1C(=O)N/N=C/c1ccco1)c1ccc(F)cc1	FLuc modulator 8.49µM
CC(=O)Nc1sc(N/N=C\c2ccccc2F)nc1-c1cccs1	ELG1 genotox inconclusive
O=C(c1ccco1)N1N=C(c2ccc3nccnc3c2)CC1c1ccccc1 (configuration not stated)	FLuc modulator 17µM
CC(C)(C)C1CCC(OC(=O)c2cncc(Br)c2)CC1 (configuration not stated)	NPC1 prom act inconclusive, Rab9 prom act 1.78µM, FLuc modulator 7.57µM, ELG1 genotox inconclusive
CCOC(=O)CC(=O)CSc1nc2c(cc1C#N)CCCCCC2	FLuc modulator inconclusive
Cn1c(/C=N/O)nc2ccccc21	none (no result: SMN2 splice enh)
COc1cccc(CNC(=O)C2CCN(Cc3cc4ccccc4n3Cc3ccccc3)CC2)c1OC	none (no result: NPC1 prom act, Rab9 prom act, SMN2 splice enh, ELG1 genotox)
CC1CCc2c(sc3ncnc(NCc4cccnc4)c23)C1 (configuration not stated)	FLuc modulator 27µM
CCOC(=O)c1c(NC(=O)CSc2cn(CCNC(=O)c3ccccc3OC)c3ccccc23)sc2c1CCC2	none (no result: NPC1 prom act, Rab9 prom act, ELG1 genotox)
O=C(O)c1c(-c2ccccc2)oc2ccc(OCc3ccc(Cl)c(Cl)c3)cc12	FLuc modulator 15.1µM (no result: NPC1 prom act, Rab9 prom act, ELG1 genotox)
COc1cccc(-c2noc(-c3ccoc3C)n2)c1	NPC1 prom act inconclusive, Rab9 prom act 2.5µM, FLuc modulator 6.7µM, ELG1 genotox inconclusive (no result: SMN2 splice enh)
O=C(/C=C/c1ccccc1)Nc1cccnc1	NPC1 prom act 2.2µM, Rab9 prom act 2.2µM, FLuc modulator 6.7µM, ELG1 genotox inconclusive (no result: SMN2 splice enh)
Cc1cccc(C(=O)NCC(=O)OCc2nc(N)nc(Nc3ccccc3C)n2)c1	none (no result: NPC1 prom act, Rab9 prom act, SMN2 splice enh, FLuc modulator)
COC1c2ccccc2C(=O)N1CCc1ccc(Cl)cc1 (configuration not stated)	none (no result: SMN2 splice enh)
COc1cccc(C(=O)Nc2ccccc2N2CCN(C(=O)c3ccccc3)CC2)c1	none (no result: NPC1 prom act, Rab9 prom act, SMN2 splice enh, FLuc modulator)
Cc1cccn2c(=O)c(C(=O)NCCc3ccccc3)c(O)nc12	FLuc modulator inconclusive (no result: NPC1 prom act, Rab9 prom act, ELG1 genotox)
N/C(=N\OC(=O)Cc1cccs1)c1ccc(Br)cc1	FLuc modulator 19µM, ELG1 genotox inconclusive
O=C(COC(=O)c1ccc(Br)cc1)NCCc1ccccc1	none
O=C(NNC1=NS(=O)(=O)c2ccccc21)c1cccc([N+](=O)[O-])c1	FLuc modulator 12µM (no result: SMN2 splice enh)
O=c1cc(-c2ccccc2Cl)oc2c(Br)ccc(O)c12	NPC1 prom act inconclusive, Rab9 prom act 3.5µM, SMN2 splice enh 10µM, FLuc modulator 12µM, ELG1 genotox inconclusive
COc1ccc(-c2cn3c(n2)sc2cc(C(=O)Nc4ccc(F)cc4Cl)ccc23)cc1	SMN2 splice enh inconclusive, FLuc modulator 19µM (no result: NPC1 prom act, Rab9 prom act, ELG1 genotox)
Cc1ccc(NC(=O)CSc2nnc(-c3cccs3)o2)cc1S(=O)(=O)N(C)C	NPC1 prom act inconclusive, Rab9 prom act 3.55µM, SMN2 splice enh inconclusive, ELG1 genotox inconclusive
CC1C(=O)N2CCCc3cc(NC(=O)c4ccccc4C(F)(F)F)cc1c32 (configuration not stated)	none (no result: SMN2 splice enh)
O=C(Nc1nc2ccc(Cl)cc2s1)C1CCCO1 (configuration not stated)	NPC1 prom act 1µM, Rab9 prom act 3.5µM, SMN2 splice enh 22µM, FLuc modulator 6.7µM, ELG1 genotox 4.6µM
O=C(Nc1c(Cl)cccc1Cl)c1cc(-c2ccco2)on1	FLuc modulator inconclusive (no result: SMN2 splice enh)
Cc1ccc(NC(=O)c2sccc2C)cc1S(=O)(=O)N(C)C	FLuc modulator 19µM
O=C(Nc1nc2c(Br)cc(Br)cc2c(=O)s1)c1ccco1	none (no result: SMN2 splice enh)
CCOc1cc(C(=O)NC(=S)Nc2ccc(Cl)c(C(=O)O)c2)cc(OCC)c1OCC	none (no result: SMN2 splice enh)
N#C/C(C(=O)N1CCOCC1)=C1\Nc2ccccc2S1	SMN2 splice enh inconclusive, FLuc modulator 17µM, ELG1 genotox inconclusive
O=c1cc(-c2ccccc2Cl)oc2cccc(O)c12	none
Cc1ccccc1OC(C)C(=O)Nc1cccnc1 (configuration not stated)	none (no result: SMN2 splice enh)
COc1ccc(-c2cccc(NC(=O)c3ccc4c(c3)OCO4)c2)nn1	FLuc modulator 15.1µM (no result: SMN2 splice enh)
COc1cc(OC)cc(-c2nc3ccccc3s2)c1	SMN2 splice enh inconclusive, FLuc modulator 8.49µM, ELG1 genotox inconclusive
O=c1c2ccccc2nc(COc2ccccc2)n1/N=C/c1ccc(O)c(O)c1	FLuc modulator 27µM (no result: SMN2 splice enh)
